Reference: publication PMC4336329 (PLoS ONE, 2015)
Out of some 310,000 compounds screened, about 14,000 (4.5%) showed an effect of 50% or more. Effects have a minus sign here. What follows is part of a selection rich in strong results, with near analogues and random picks from the rest.

target: human ether-à-go-go-related gene (hERG) potassium channel (human, UniProt Q12809); test: primary screen, population patch clamp on CHO cells stably expressing hERG; higher = less effect of the substance
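Note: peak tail current of the secondary pulse compared with the same well before compound.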

Sequence of human ether-à-go-go-related gene (hERG) potassium channel (Q12809 whole entry, looked up): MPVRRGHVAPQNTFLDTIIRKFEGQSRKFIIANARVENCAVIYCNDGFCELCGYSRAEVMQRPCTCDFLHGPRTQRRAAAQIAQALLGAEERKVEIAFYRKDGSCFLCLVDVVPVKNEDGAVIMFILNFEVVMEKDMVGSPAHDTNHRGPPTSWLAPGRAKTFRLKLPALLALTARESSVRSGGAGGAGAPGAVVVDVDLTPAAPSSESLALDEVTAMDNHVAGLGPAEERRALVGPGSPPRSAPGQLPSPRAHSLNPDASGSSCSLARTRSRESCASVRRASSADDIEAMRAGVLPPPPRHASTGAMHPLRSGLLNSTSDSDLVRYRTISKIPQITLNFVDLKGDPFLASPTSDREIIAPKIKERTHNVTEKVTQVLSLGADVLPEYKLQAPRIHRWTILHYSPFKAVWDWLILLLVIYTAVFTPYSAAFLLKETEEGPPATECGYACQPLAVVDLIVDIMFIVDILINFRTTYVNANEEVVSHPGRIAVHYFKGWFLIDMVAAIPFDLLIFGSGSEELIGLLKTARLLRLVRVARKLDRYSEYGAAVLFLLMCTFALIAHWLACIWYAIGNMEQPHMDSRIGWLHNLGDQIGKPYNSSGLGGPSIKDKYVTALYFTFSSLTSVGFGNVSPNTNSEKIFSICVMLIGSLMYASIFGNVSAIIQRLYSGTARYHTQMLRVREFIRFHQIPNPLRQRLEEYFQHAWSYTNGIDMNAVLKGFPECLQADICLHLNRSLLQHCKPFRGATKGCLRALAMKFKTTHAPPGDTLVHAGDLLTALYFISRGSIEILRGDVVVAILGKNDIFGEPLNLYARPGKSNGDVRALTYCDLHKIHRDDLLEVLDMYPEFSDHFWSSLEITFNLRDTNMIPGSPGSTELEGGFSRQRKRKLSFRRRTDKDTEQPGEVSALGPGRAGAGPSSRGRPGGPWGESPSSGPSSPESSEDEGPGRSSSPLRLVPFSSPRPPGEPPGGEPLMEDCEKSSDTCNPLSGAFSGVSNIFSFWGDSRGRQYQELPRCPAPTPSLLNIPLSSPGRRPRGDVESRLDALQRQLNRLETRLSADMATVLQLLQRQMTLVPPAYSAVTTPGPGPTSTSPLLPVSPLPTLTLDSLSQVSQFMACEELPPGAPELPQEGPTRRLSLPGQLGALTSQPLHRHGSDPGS

Compound	hERG current change (%, negative = inhibition) at 10uM
CC(C)CNC(=O)c1ccccc1SCC(=O)NC12CC3CC(CC(C3)C1)C2	-5.62%
COc1ccc(CCNC(=O)CSc2nnc3c(n2)[nH]c2ccc(F)cc23)cc1OC	12.8%
CCC(=NCCO)c1c(O)n(C2CCCCC2)c(=O)[nH]c1=O	-14.6%
CC(=O)N1CCN(Cc2nc3cc(NC(=O)c4ccc(F)cc4)ccc3n2C)CC1	-8.9%
O=C(/C=C/c1ccccc1)Nc1cc(S(=O)(=O)N2CCOCC2)ccc1N1CCCC1	-1.04%
COc1cc(CN2CCCC(C(=O)c3ccccc3SC)C2)cc(OC)c1 (stereo not drawn)	-74.4%
N#Cc1ccc(-c2nc3ccccc3nc2-c2ccccc2)cc1C#N	21.7%
CCOc1ccccc1CNn1cnnc1	2.62%
O=C(NCCCn1ccnc1)/C(=C\c1ccco1)NC(=O)c1ccco1	-35.3%
O=C(NCCC(=O)N1CCN(c2ccccc2O)CC1)c1ccc(Br)cc1	-13.3%
O=C(NCC(c1cccnc1)N1CCN(c2ccc(F)cc2)CC1)Oc1ccccc1 (stereo not drawn)	-26.4%
CN1CCN(c2ccc(Cl)cc2NC(=O)CN2C(=O)NC(C)(c3ccccc3)C2=O)CC1 (stereo not drawn)	-23.7%
CC(CCc1ccccc1)NC(=O)CN1CCN(c2ccc(O)cc2)CC1 (stereo not drawn)	-37.1%
O=C(NCCCO)/C(=C/c1ccc(-c2cccc([N+](=O)[O-])c2)o1)NC(=O)c1ccccc1	-31.5%
COc1ccccc1NC(=O)CNc1ccc(F)c(Cl)c1	-11.7%
NC(=O)c1coc(-c2ccccc2)n1	12.9%
CCOC(=O)N1CCN(C(=O)c2cccn3c(=O)c4cc(Br)ccc4nc23)CC1	-68.2%
Cc1cccc(Nc2nc(N)nc(CSC(=S)N3CCOCC3)n2)c1	-0.689%
Br.CCCCCCn1c2c(c(=N)c3c1CCC3)CCC2	-76.5%
[O-][n+]1onc2c1CCC1N(O)C(c3ccccc3)CC21O (stereo not drawn)	14.7%
CC(=O)NCCn1c(SCc2cc(=O)n3cc(Cl)ccc3n2)nc2ccccc2c1=O	-50.7%
C/C(=N\NC(=O)c1nnn(-c2nonc2N)c1CSc1ccccc1)c1ccc2c(c1)OCO2	17.5%

Compound	hERG current change (%, negative = inhibition) at 10uM
COc1cccc(CCNC(=O)c2ccc(OC)c(OC3CCN(C(C)C)CC3)c2)c1	-57.4%
C=CCC1(N(C(C)=O)c2ccccc2)CCCCC1	5.28%
O=C(NCc1ccc2c(c1)OCO2)C1(S(=O)(=O)c2ccccc2)CC1	13.4%
CN1CCN(CC(=O)N2c3ccccc3Sc3ccccc32)CC1	-13.7%
COc1ccc(NC(=O)[C@H](Cc2c[nH]c3ccccc23)NC(=O)[C@@H]2Cc3ccccc3CN2)cc1	-36.8%
CC(NC(=O)CN1CCN(S(=O)(=O)c2ccc(Br)cc2)CC1)c1ccccc1 (stereo not drawn)	-36.9%
Cc1ccc(-n2ncc3c(NCCCN4CCOCC4)ncnc32)c(C)c1	-10.3%
Cn1c2c(c(=O)n(C)c1=O)C(c1cccc([N+](=O)[O-])c1)Nc1ccccc1O2 (stereo not drawn)	-12.3%
CC1(OC(=O)CCc2ccccc2)C(=O)C=C2C=C(c3ccc(C#N)cc3)N(C3CCCC3)C=C2C1=O (stereo not drawn)	-49.7%
CC(=O)c1ccc(OCCCCOc2ccc(C(C)=O)cc2)cc1	21.4%
N#C/C(=C\c1ccc(F)c(Cl)c1)S(=O)(=O)c1ccccn1	-6.64%
Nc1cc(N)cc(C(=O)Nc2ccc3c(c2)C(=O)NC3=O)c1	12.1%
COc1ccc(CCC(=O)Nc2ncc(C)s2)cc1OC	16.2%
Cc1cc(NC(=O)CSc2nnc(-c3cccnc3)n2C2CCCCC2C)no1 (stereo not drawn)	3.83%
Clc1ccc(Cn2c(-c3cccnc3Cl)nc3ccccc32)c(Cl)c1	-22.1%
CC(CC(=O)N1CCN(S(=O)(=O)c2ccc([N+](=O)[O-])cc2)CC1)c1ccccc1 (stereo not drawn)	-67.8%
O=C(CCCCCNC(=O)N1CCn2c1nc1ccccc12)NCCc1ccccc1	9.42%
O=C(CSc1nnc2c(Cl)cc(C(F)(F)F)cn12)N(Cc1ccccc1)Cc1ccccc1	-28.6%
N#Cc1ccccc1Sc1ccccc1C(=O)Nc1ccccc1	0.339%
O=C(C[n+]1cc(-c2ccccc2)n2c1CCCCC2)c1ccc(Cl)cc1.[Br-]	-23.4%
CCCCCCCSc1cc(OC)c(CCN(C)C)cc1OC.O=C(O)/C=C\C(=O)O	-64.3%
Fc1cccc(Cc2noc(CN3CCOCC3)n2)c1	11.4%

Compound	hERG current change (%, negative = inhibition) at 10uM
OCCOCCn1c(CCNc2nc(-c3ccc(F)cc3)cs2)nc2cc(C(F)(F)F)ccc21	-61.1%
O=C(CCCNS(=O)(=O)c1cccc2nsnc12)N1CCCCC1	10.7%
CCN1CC(CN(C)Cc2cn(-c3ccc(C)cc3)nc2-c2ccc(F)cc2)CC1=O (stereo not drawn)	-35.1%
Clc1ccc(C(c2nnnn2C2CCCC2)N2CCN(Cc3ccncc3)CC2)cc1 (stereo not drawn)	-71.7%
c1ccc(Cc2noc(CN3CCC(CN4CCOCC4)CC3)n2)cc1	4.64%
Cc1ccc(C(=O)c2cn[nH]c2-c2ccccc2O)cc1	14.4%
O=C(OCC(=O)N(CCc1ccccc1)Cc1ccccc1)c1ccccc1[N+](=O)[O-]	1.95%
CCOC(=O)c1cnn2c(N)c(C#N)cnc12	13.9%
CCN1C(=O)CC(c2ccco2)Sc2ccccc21 (stereo not drawn)	-16.8%
Cc1ccc(C(c2nnnn2CCc2ccccc2)N2CCC(C)CC2)cc1.Cl (stereo not drawn)	13.8%
Cc1ccc(CN2C(=O)CCC2C(=O)NCCN2CCOCC2)cc1 (stereo not drawn)	3.18%
Cc1cc(C)nc(SC2c3cccc4cccc(c34)C2NS(=O)(=O)c2ccccc2)n1 (stereo not drawn)	-4.8%
O=C(/C=C/c1ccc([N+](=O)[O-])cc1)N1CCN(S(=O)(=O)c2ccccc2)CC1	-34.1%
O=C(NC1CCCCC1)c1cc([N+](=O)[O-])ccc1N1CCOCC1	-13.8%
O=C(c1ccco1)N1CCN(Cc2cc(=O)c(OCc3ccc([N+](=O)[O-])cc3)co2)CC1	-76.2%
CCn1c(=O)cc(SCC(=O)NCCCN2CCN(c3ccc(F)cc3)CC2)c2ccccc21	-46%
CCCCN(CC)CCCNC(=O)c1cc2cc3ccc(C)cc3nc2o1	-53.4%
O=C(c1ccc2c(c1)OCO2)C1CCCN(Cc2c(F)ccc(F)c2F)C1 (stereo not drawn)	-15.8%
COc1ccccc1CC(=O)N1CCC(n2nccc2NC(=O)C2CCOC2)CC1 (stereo not drawn)	4.83%
Br.CCn1c(=N)n(CC(=O)c2ccc(OC)cc2)c2ccccc21	-18.6%
CCOc1ccc(C2C(C#N)=C(N)N3C(=C2C#N)Sc2ccccc23)cc1 (stereo not drawn)	9.5%
CC(C)N1CCc2c(sc(NC(=O)C3CCCCC3)c2C(N)=O)C1.Cl	-21.7%

Compound	hERG current change (%, negative = inhibition) at 10uM
COc1ccccc1N1CCN(CCCCNC(=O)c2ccc3ccccc3c2)CC1.Cl	-79.6%
COc1ccc(OCC(=O)Nc2ccccc2Cl)cc1	13.7%
COc1ccc2oc(=O)c(C(=O)Nc3ccccc3O)cc2c1	8.79%
CN(C)/C=C(\C(=O)c1ccc(F)cc1F)c1nnnn1-c1ccccc1	21.1%
Cc1c(C(=O)NCC2CCCO2)sc2nc(-c3ccc(F)cc3)cn12 (stereo not drawn)	-29.7%
C=CCn1c(=O)c(C=Nc2cccc([N+](=O)[O-])c2)c(O)n(CCCC)c1=O	-55%
NC(=O)CSc1nnc(-c2cnccn2)n1Cc1ccco1	7.06%
CCC(Sc1ccc2nnc(CCNS(=O)(=O)c3ccc(OC)cc3)n2n1)C(=O)OC (stereo not drawn)	-10.7%
CCn1c(COc2ccc(C)cc2)nnc1SCc1ccc(C#N)cc1	-59.6%
O=C1CN(C(=O)c2ccccc2)C(c2ccccc2)c2cc(F)ccc2N1 (stereo not drawn)	-75.1%
O=C1CSC(=S)N1c1ccc(Cl)c(Cl)c1	20.7%
O=C(CCS(=O)(=O)c1cccc2nonc12)N1CCOCC1	14.6%
CCOc1ccccc1NC(=O)C1CCCN(c2c(CC)c(C)nc3ncnn23)C1 (stereo not drawn)	-65.1%
Cc1cc(CN2CCCC(CNC(=O)c3ccc(F)cc3)C2)cc(C)c1O (stereo not drawn)	-24.1%
CC(=O)c1cccc(OCc2cc(C(=O)NCCC3=CCCCC3)no2)c1	7.85%
N/C(Cc1ccc([N+](=O)[O-])cc1)=N\OC(=O)Cc1ccc(Cl)cc1	-4.39%
COc1cc(OC)c(-c2sc(Nc3ccccc3)n[n+]2-c2ccc(F)cc2)cc1OC.[Cl-]	-0.831%
CCCN1Cc2cccc(C(=O)NC(CC(=O)OCC)c3ccc(C)cc3)c2C1=O (stereo not drawn)	-81.7%
CCOC(=O)C1CCN(S(=O)(=O)c2cccc(-c3cn4cc(Cl)ccc4n3)c2)CC1	-58%
CSCCC(NC(=O)COc1ccccc1)C(=O)N(C)Cc1cccc(F)c1 (stereo not drawn)	-37.9%
Clc1ccc(CSc2cc3c(nn2)-c2ccccc2CC3)cc1	23%
